Test results as given in PubChem BioAssay AID1159580 (chemical genetic matrix, 2015).
In all, about 5,500 compounds went through this assay and about 2,000 (36%) were called active. Another 18% or so got no clear call; they are omitted. The list shows a part of the results. Values without a mark were called inactive. Cut-off read from the data, not from the text of the source: active = normalized growth mostly below about 0.91 (no sharp cut-off); inconclusive = no clear call, values can overlap the other calls; inactive = mostly above about 0.92.

Test: chemical genetic growth profiling, strain panel (AID 1159580);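 note: tested at 20 µM; growth read once vehicle control cultures reached saturation at 30 °C; 1 = growth at the plate median or of vehicle wells; lower values mean less growth of the strain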
Conditions: S. cerevisiae deletion strains, growth OD

## CC(C)COC(=O)OCN1C(=O)CN(CCN2CC(=O)N(COC(=O)OCC(C)C)C(=O)C2)CC1=O
Locus YAL040C, strain CLN3, hits give low values
  normalized growth: 1.01
Locus YCL061C, strain MRC1 (second series), hits give low values
  normalized growth: 1.01
Locus YDR150W, strain NUM1, hits give low values
  normalized growth: 1.01
Locus YDR363W, strain ESC2, hits give low values
  normalized growth: 1.01
Locus YER002W, strain NOP16, hits give low values
  normalized growth: 0.997
Locus YGR078C, strain PAC10, hits give low values
  normalized growth: 1
Locus YJR075W, strain HOC1, hits give low values
  normalized growth: 1.01
Locus YMR307W, strain GAS1, hits give low values
  normalized growth: 1.01
Locus YNL175C, strain NOP13, hits give low values
  normalized growth: 1
Locus YNL197C, strain WHI3, hits give low values
  normalized growth: 0.999
Locus YNL224C, strain SQS1, hits give low values
  normalized growth: 0.996
Locus YNL322C, strain KRE1, hits give low values
  normalized growth: 1.01
Locus YOR083W, strain WHI5 (second series), hits give low values
  normalized growth: 1.01
Locus YPL055C, strain LGE1, hits give low values
  normalized growth: 1.03

## CCCCCc1ccc(S(=O)(=O)Nc2ccc3c(c2)C(=O)OC3)cc1
Locus YAR019C, strain CDC15, hits give low values
  normalized growth: 0.991
Locus YBL105C, strain PKC1, hits give low values
  normalized growth: 0.994
Locus YBR135W, strain CKS1, hits give low values
  normalized growth: 0.981
Locus YBR136W, strain MEC1, hits give low values
  normalized growth: 0.982
Locus YBR160W, strain CDC28, hits give low values
  normalized growth: 0.984
Locus YDL017W, strain CDC7, hits give low values
  normalized growth: 0.985
Locus YDL028C, strain MPS1, hits give low values
  normalized growth: 0.983
Locus YDL101C, strain DUN1, hits give low values
  normalized growth: 0.998
Locus YDL108W, strain KIN28, hits give low values
  normalized growth: 0.982
Locus YDL132W, strain cdc53, hits give low values
  normalized growth: 0.985
Locus YDL214C, strain PRR2, hits give low values
  normalized growth: 0.948
Locus YDR052C, strain DBF4, hits give low values
  normalized growth: 0.998
Locus YDR054C, strain cdc34, hits give low values
  normalized growth: 0.974
Locus YDR226W, strain ADK1, hits give low values
  normalized growth: 0.987
Locus YDR477W, strain SNF1, hits give low values
  normalized growth: 0.972
Locus YER123W, strain YCK3, hits give low values
  normalized growth: 0.969
Locus YER133W, strain GLC7, hits give low values
  normalized growth: 0.951
Locus YFL009W, strain cdc4, hits give low values
  normalized growth: 0.981
Locus YFL029C, strain CAK1, hits give low values
  normalized growth: 0.983
Locus YFR003C, strain YPI1, hits give low values
  normalized growth: 0.987
Locus YFR019W, strain FAB1, hits give low values
  normalized growth: 0.975
Locus YFR028C, strain CDC14, hits give low values
  normalized growth: 0.985
Locus YGR040W, strain KSS1, hits give low values
  normalized growth: 0.949
Locus YGR052W, strain FMP48, hits give low values
  normalized growth: 1.03
Locus YGR092W, strain DBF2, hits give low values
  normalized growth: 0.992
Locus YHR030C, strain SLT2, hits give low values
  normalized growth: 0.997
Locus YHR079C, strain IRE1, hits give low values
  normalized growth: 0.977
Locus YHR082C, strain KSP1, hits give low values
  normalized growth: 1.02
Locus YHR205W, strain SCH9, hits give low values
  normalized growth: 0.963
Locus YIL147C, strain SLN1, hits give low values
  normalized growth: 0.983
Locus YJL095W, strain BCK1, hits give low values
  normalized growth: 0.967
Locus YJL128C, strain PBS2, hits give low values
  normalized growth: 0.944
Locus YJL157C, strain FAR1, hits give low values
  normalized growth: 0.953
Locus YJR016C, strain ILV3, hits give low values
  normalized growth: 0.977
Locus YJR066W, strain TOR1 (second series), hits give low values
  normalized growth: 0.937
Locus YJR066W, strain TOR1, hits give low values
  normalized growth: 1.02
Locus YKL048C, strain ELM1, hits give low values
  normalized growth: 0.967
Locus YKL067W, strain YNK1, hits give low values
  normalized growth: 0.959
Locus YKL101W, strain HSL1, hits give low values
  normalized growth: 0.933
Locus YKL193C, strain SDS22, hits give low values
  normalized growth: 0.978
Locus YKL203C, strain TOR2, hits give low values
  normalized growth: 1.02
Locus YLR113W, strain HOG1, hits give low values
  normalized growth: 0.86 (active)
Locus YLR133W, strain CKI1, hits give low values
  normalized growth: 0.963
Locus YLR403W, strain SFP1, hits give low values
  normalized growth: 0.938
Locus YML070W, strain DAK1, hits give low values
  normalized growth: 0.945
Locus YMR001C, strain CDC5, hits give low values
  normalized growth: 0.986
Locus YMR205C, strain PFK2 (second series), hits give low values
  normalized growth: 0.963
Locus YMR277W, strain FCP1, hits give low values
  normalized growth: 0.982
Locus YNL006W, strain LST8, hits give low values
  normalized growth: 0.99
Locus YNL020C, strain ARK1, hits give low values
  normalized growth: 0.966
Locus YNL161W, strain CBK1, hits give low values
  normalized growth: 0.978
Locus YNL183C, strain NPR1, hits give low values
  normalized growth: 0.964
Locus YNL207W, strain RIO2, hits give low values
  normalized growth: 0.967
Locus YNL222W, strain SSU72, hits give low values
  normalized growth: 0.978
Locus YNL307C, strain MCK1 (second series), hits give low values
  normalized growth: 0.979
Locus YOL078W, strain AVO1, hits give low values
  normalized growth: 0.979
Locus YOL136C, strain PFK27, hits give low values
  normalized growth: 0.948
Locus YOR061W, strain CKA2, hits give low values
  normalized growth: 0.976
Locus YOR119C, strain RIO1, hits give low values
  normalized growth: 1.01
Locus YOR231W, strain MKK1, hits give low values
  normalized growth: 0.917
Locus YOR329C, strain SCD5, hits give low values
  normalized growth: 0.985
Locus YPL031C, strain PHO85, hits give low values
  normalized growth: 0.966
Locus YPL153C, strain RAD53, hits give low values
  normalized growth: 0.951
Locus YPL204W, strain HRR25, hits give low values
  normalized growth: 0.942
Locus YPL209C, strain IPL1, hits give low values
  normalized growth: 0.981
Locus YPL256C, strain CLN2, hits give low values
  normalized growth: 0.923
Locus YPR025C, strain CCL1, hits give low values
  normalized growth: 0.983
Locus YPR106W, strain ISR1, hits give low values
  normalized growth: 0.971
Locus YPR111W, strain DBF20, hits give low values
  normalized growth: 0.954
Strain NNK1, hits give low values
  normalized growth: 0.976
Strain TSCII, hits give low values
  normalized growth: 0.988
